PubChem BioAssay (NCATS)
Inconclusive results are not listed. Where a call stands in place of a potency, no number is given. Activity calls are given as the source filed them. Unless noted, calls follow the shape of the dose curve; as a rule, active = well fitted curve in the direction sought with a large enough effect; inconclusive = small, poorly fitted or top-dose-only effect, or another doubt; inactive = no such curve, though single readings can be large; an effect the other way counts as inactive or inconclusive.

Assays:
[1] = qHTS to identify inhibitors of the type 1 interferon - major histocompatibility complex class I in skeletal muscle: primary screen against the NCATS LOPAC collection (AID 1347405);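 also: lytic HiBiT luminescence reporting HLA-B protein level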; also: potency is read from the fitted curve at half-maximal effect
How it was run: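 Cells: C25cl48 human myoblasts, HiBiT-tagged HLA-B*08:01, stimulated with IFN-beta 4.0 ng/ml. Compounds are titrated 1:4.3 over 7 points from 46 uM final and incubated 24 hrs; endogenous MHC class I is quantified by HiBiT lytic luminescence.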

[2] = qHTS for inhibitors of adenylyl cyclases using a fission yeast platform: a pilot screen against the NCATS LOPAC library (AID 1347410)
How it was run: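 Growth medium went into the plates first, then compounds were pinned (final up to 57 µM), then CHP2027 yeast were added. Plates were incubated overnight (18 h) at 30C in the dark, and GFP was measured by laser scanning cytometry.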

[3] = Validation qHTS assay for inhibitors of Activation Induced Cytidine Deaminase (AID): UDG Counterscreen signal (AID 1347427)
How it was run: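 Counterscreen read of UDG activity (2 U/mL, 4/3x) in the FRET deamination format with AID (1 uM, 4/3x), DJC20/DJC23 substrates (250 nM, 4x), 4 h at room temperature. NaOH stop, fluorescence at 560 ex/665 em.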

[4] = target: Single-stranded DNA cytosine deaminase (Homo sapiens) (UniProt Q9GZX7); experiment: Validation qHTS assay for inhibitors of Activation Induced Cytidine Deaminase (AID): AID signal (AID 1347429)
Chain of Single-stranded DNA cytosine deaminase (Homo sapiens) (Q9GZX7 whole entry, looked up): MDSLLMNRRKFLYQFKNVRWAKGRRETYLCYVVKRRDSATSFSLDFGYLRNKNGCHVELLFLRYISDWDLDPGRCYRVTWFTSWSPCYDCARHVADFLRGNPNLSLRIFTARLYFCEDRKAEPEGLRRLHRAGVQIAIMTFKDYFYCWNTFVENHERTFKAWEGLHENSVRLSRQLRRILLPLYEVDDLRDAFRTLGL
How it was run: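 In this coupled qHTS, AID deaminates a FRET-labelled ssDNA substrate in the presence of UDG over 4 hr at room temperature. Compounds span up to 114 uM final.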

[5] = Primary qHTS for inhibitors of SARS-S pseudo-typed particle cell entry (AID 1479145; calls by dose curve; also: series mostly up to about 57 µM; nearly all actives have a fitted effect of over 45% in size); conditions: outcome: dose series up to 57.1 µM unless noted
[6] = Primary qHTS for Huh7 cytotoxicity: counterscreen for inhibitors of MERS-S pseudotyped particle cell entry (AID 1479147; calls by dose curve); conditions: outcome: dose series up to 57.1 µM unless noted

SMILES | Potency [1] | outcome [2] | Potency [3] | Potency [4] | outcome [5] | outcome [6]
COc1ccc2c(c1O)-c1cccc3c1[C@@H](C2)N(C)CC3 | inactive | inactive | inactive | inactive |  | 
C[C@H](N)CN1CCc2ccc(Br)cc21 | inactive | inactive | inactive | inactive |  | 
c1ccc2c(N3CCNCC3)cccc2c1 | inactive | inactive | inactive | inactive |  | 
CC(Cc1ccc(OCC(=O)O)cc1)NCC(O)c1cccc(Cl)c1 (stereo unspecified) | inactive | inactive | inactive | inactive |  | 
C=CCN1C[C@@H](C)N([C@H](c2ccc(C(=O)N(CC)CC)cc2)c2cccc(OC)c2)C[C@@H]1C | inactive | inactive | inactive | inactive |  | 
Cc1c2ccncc2c(C)c2c1[nH]c1ccccc12 | 7.08 µM (active) | inactive | inactive | inactive |  | 
CCCN(CCC)C1CCc2cccc(O)c2C1 (stereo unspecified) | inactive | inactive | inactive | inactive |  | 
CC(N)Cc1c[nH]c2ccc(O)cc12 (stereo unspecified) | inactive | inactive | inactive | inactive |  | 
CC(N)c1cccc(Cl)c1Cl (stereo unspecified) | inactive | inactive | inactive | inactive |  | 
CC(=O)OCC1=C(C(=O)O)N2C(=O)[C@@H](NC(=O)CCC[C@@H](N)C(=O)O)[C@H]2SC1 | inactive | inactive | inactive | inactive |  | 
NC(=O)c1cc(N2CC2)c([N+](=O)[O-])cc1[N+](=O)[O-] | inactive | inactive | inactive | inactive |  | 
Clc1cc(I)cc(Cl)c1NC1=NCCN1 | inactive | inactive | inactive | inactive |  | 
CC(C)(O)[C@@H]1C2OC(=O)[C@@H]1[C@]1(O)C[C@H]3O[C@]34C(=O)O[C@H]2[C@]14C (tested in a mixture with another compound) | inactive | inactive | inactive | inactive |  | 
CC(C)NP(=O)(NC(C)C)OP(=O)(NC(C)C)NC(C)C | inactive | inactive | inactive | inactive |  | 
C#CCN[C@H](C)Cc1ccccc1 | inactive | inactive | inactive | inactive |  | 
CCS(=O)(=O)Nc1cccc(C(=C2CCCCC2)c2cnc[nH]2)c1 | inactive | inactive | inactive | inactive |  | 
NC(CCCCCP(=O)(O)O)C(=O)O (stereo unspecified) | inactive | inactive | inactive | inactive |  | 
NCC(CP(=O)(O)O)c1ccc(Cl)cc1 (stereo unspecified) | inactive | inactive | inactive | inactive |  | 
NNC(=O)c1ccc(O)cc1 | inactive | inactive | inactive | inactive |  | 

SMILES | Potency [1] | outcome [2] | Potency [3] | Potency [4] | outcome [5] | outcome [6]
CCCN(CCC)[C@H]1CCc2c(F)ccc(O)c2C1 | inactive | inactive | inactive | inactive |  | 
CCCN1CC[C@@H]2c3cc(O)ccc3CC[C@@H]21 | inactive | inactive | inactive | inactive |  | 
NC(=O)CI | inactive | inactive | inactive | inactive |  | 
C[N+]1(C)C2CCC1CC(OC(=O)c1c[nH]c3ccccc13)C2 (stereo unspecified) | inactive | inactive | inactive | inactive |  | 
CCCN(CCC)[C@@H]1CCc2cccc(O)c2C1 | inactive | inactive | inactive | inactive |  | 
CP(=O)(O)C1=CCNCC1 | inactive | inactive | inactive | inactive |  | 
NNC(N)=O | inactive | inactive | inactive | inactive |  | 
Cc1sc2ccccc2c1CC1=NCCN1 | inactive | inactive | inactive | inactive |  | 
COc1ccc2[nH]c3c(c2c1)CCNC3 | inactive | inactive | inactive | inactive |  | 
CN1CC[C@@]2(C)c3cc(OC(=O)Nc4ccccc4)ccc3N(C)[C@@H]12 | inactive | inactive | inactive | inactive |  | 
CCn1cnc2c(Nc3cccc(Cl)c3)nc(N[C@@H]3CCCC[C@@H]3N)nc21 | 2.51 µM (active) | inactive | inactive | inactive |  | 
CN1CCc2cccc(Cl)c2CC1 | inactive | inactive | inactive | inactive |  | 
NCCCP(=O)(O)O | inactive | inactive | inactive | inactive |  | 
O=C1CC[C@@]2(O)C3Cc4ccc(O)c5c4C2(CCN3CC2CC2)[C@H]1O5 (stereo partly specified) |  | inactive |  |  |  | 
Clc1ccc(N2CC3CCC(C2)N3)nn1 | inactive | inactive | inactive | inactive |  | 
COc1ccc(CNC(=O)/C=C/c2ccc3[nH]cc(CCN(C)C)c3c2)cc1 | inactive | inactive | inactive | inactive |  | 
Nc1ccc(CCN2CCN(c3cccc(C(F)(F)F)c3)CC2)cc1 | inactive | inactive | inactive | inactive |  | 
COc1ccc(OC)c(C(O)C(C)N)c1 (stereo unspecified) | inactive | inactive | inactive | inactive | inactive | inactive
CN(C(=O)Cc1ccc(Cl)c(Cl)c1)C(CN1CCCC1)c1cccc(OCC(=O)O)c1 (stereo unspecified) | inactive | inactive | inactive | inactive |  | 
